# Only a selection was taken, and hits are over-represented in it overall.
# LDHA block – qHTS assay for inhibitors of human lactate dehydrogenase; L-lactate dehydrogenase A chain (Homo sapiens), P00338; purified LDHA, NADH/diaphorase-resazurin fluorescence; hits give low values; activity change, % (values are at about 110 or 230 µM); hit rate 0.15% among 480,000; AID 1347041, 2019; in the data active = activity change below about -30%; inconclusive = mostly about -25% to -30%;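 also: plate controls were DMSO wells for no effect and wells without enzyme for full effect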
#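 Resorufin fluorescence (ex540/em590), read at 0 and 20 min after diaphorase/resazurin addition, reports the NADH left after a 5 min room-temperature reaction of 2 nM human LDH5 with 0.06 mM NADH and 0.2 mM pyruvate.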
# ClpP mod – qHTS Assay for Activators of ClpP. ATP-dependent Clp protease proteolytic subunit (Bacillus subtilis (strain 168)), P80244. purified B. subtilis ClpP, FRET peptide cleavage, 20 min. Potency, µM (titrated, usually from 57.5 µM), inactives show at the top dose activity change, negative = active. hit rate 1.9% among 340,000. AID 651965, 2013; active = well fitted falling curve with a large enough effect; inconclusive = small, poorly fitted or top-dose-only effect; inactive = no such curve, though single readings can be large or run the other way; also: potency is read from the fitted curve at half-maximal effect; the source files actives as falling curves though it sought activators and does not explain the sign; nearly all actives have a fitted effect of over 65% in size
# Target sequence (P80244 whole entry, looked up): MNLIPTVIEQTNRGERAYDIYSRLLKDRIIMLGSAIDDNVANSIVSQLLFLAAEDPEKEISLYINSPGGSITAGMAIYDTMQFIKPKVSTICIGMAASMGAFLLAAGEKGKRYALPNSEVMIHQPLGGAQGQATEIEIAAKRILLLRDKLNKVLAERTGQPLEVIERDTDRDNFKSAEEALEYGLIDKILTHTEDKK
#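 FRET quenching reversal measured ClpP activation: 10 microg/mL B. subtilis ClpP at pH 8 with the FRET-FV decapeptide, read at 430 nm after 320 nm excitation. The 20-min minus 0-min signal was scaled between DMSO/no-enzyme wells and ADEP (5.8 microM final).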
# S-ASM inh – Inhibitors of Secretory Acid Sphingomyelinase (S-ASM): qHTS. Sphingomyelin phosphodiesterase (Homo sapiens), P17405. placental ASM, HMU-PC fluorogenic substrate, 60 min. Potency, µM (highest dose often 57.5 µM), for the others: at the top dose activity change, negative = inhibition, actives largely listed as inhibitors. hit rate 0.006% among 340,000. AID 504937, 2011; also: potency is read from the fitted curve at half-maximal effect
#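 HMU-PC0 cleavage (9 uM final) by human placental ASM, 60 min at 37 °C following 10 min compound exposure at RT; stopped at pH 10, fluorescence Ex 386/Em 447 nm.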
# Mito fusion yeast – qHTS Assay for Small Molecule Inhibitors of Mitochondrial Division or Activators of Mitochondrial Fusion; S. cerevisiae fusion-defective mutant growth rescue, CellTiterGlo 48 h; hit rate 0.23% among 320,000; Potency, µM (doses to about 46.1 µM), without a hit: top-dose growth rescue (activation), most hits filed as activators; also: potency is read from the fitted curve at half-maximal effect; % of control where 0% means no effect; nearly all actives have a fitted effect of over 45% in size
#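 Read-out: ATP-based luminescence (CellTiterGlo, 10 min ambient) reporting growth of fusion-defective ts yeast after 48 hours at 37C on glycerol/ethanol YPEG medium in the presence of compound.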
# RGS4 inh – Inhibitors of Regulator of G Protein Signaling (RGS) 4: qHTS. Regulator of G-protein signaling 4 (Homo sapiens), P49798. Transcreener GDP fluorescence polarization, RGS4-accelerated GTP hydrolysis. AID 504845, 2011. hit rate 0.039% among 390,000. Potency, µM (doses to about 114 µM), without a hit: top-dose activity change, negative = inhibition, usual class: inhibitors; also: potency is read from the fitted curve at half-maximal effect; % is scaled to controls: 0 for no effect and ±100 for the full control effect; nearly all actives have a fitted effect of over 75% in size
# Target sequence (P49798 whole entry, looked up): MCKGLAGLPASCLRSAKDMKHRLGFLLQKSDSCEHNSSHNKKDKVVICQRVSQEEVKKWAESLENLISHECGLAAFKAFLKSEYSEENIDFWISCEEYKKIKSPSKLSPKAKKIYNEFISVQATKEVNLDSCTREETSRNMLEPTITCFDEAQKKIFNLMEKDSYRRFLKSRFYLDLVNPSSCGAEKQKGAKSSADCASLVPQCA
#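 MLSMR compounds (23 nl, pin-transferred) preincubated 10 min at room temperature with a 500nM (2x) first reagent, then RGS4 at 900nM (2x) plus Transcreener GDP mix added; fluorescence polarization (620/688 nm) read before and after 90 min at 30 °C.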
# mIDH1 inhibitor – qHTS for Inhibitors of mutant isocitrate dehydrogenase 1 (IDH1): qHTS. Isocitrate dehydrogenase [NADP] cytoplasmic (Homo sapiens), O75874. Potency, µM (series often up to 76.6 µM), inactives show at the highest dose activity change, negative = inhibition, usual class: inhibitors. hit rate 0.093% among 390,000. IDH1-R132H enzyme, NADPH consumption, diaphorase/resazurin fluorescence; also: potency is read from the fitted curve at half-maximal effect; % is scaled to controls: 0 for no effect and ±100 for the full control effect; nearly all actives have a fitted effect of over 65% in size
#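 IDH1-R132H (0.5 ug/mL) preincubated 30 min with compound, then NADPH (0.016 mM) and alpha-KG (2 mM) added; 80 min at RT, pH 7.5. Remaining NADPH coupled via diaphorase/resazurin to fluorescence (540/590 nm); concentration-response curves normalized to no-enzyme control.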
# * marks the source's active call; other numbers are inactive results; i = inactive; ? = inconclusive; . = no result given; [ ] = dose if it differs, or a comment. Unless noted, calls follow the shape of the dose curve; as a rule, active = well fitted curve in the direction sought with a large enough effect; inconclusive = small, poorly fitted or top-dose-only effect, or another doubt; inactive = no such curve, though single readings can be large; an effect the other way counts as inactive or inconclusive.
SMILES,LDHA block,ClpP mod,S-ASM inh,Mito fusion yeast,RGS4 inh,mIDH1 inhibitor
O=C(COC(=O)c1c(F)cccc1Cl)c1ccc(C2CCCCC2)cc1,-4,.,.,.,.,.
O=S(=O)(c1ccccc1)n1ccc(-c2cnc(-c3ccccc3)s2)n1,7,14µM*,-15%,-4%,6%,3%
COCCCNC(=O)c1c(N)n(/N=C/c2cccs2)c2nc3ccccc3nc12,-10,32µM*,i,-1%,2%,-6%
COc1cc(OC)cc(C(=O)Nc2cc3c(cc2N2CCCCC2)n(C)c(=O)n3C)c1,2,-4%,.,.,-1%,-9%
COc1ccc2nc(SCc3cccc(C)c3)nc(C)c2c1,-3,25µM*,163%,7%,-4%,4%
NC(=O)c1c(N)sc2c1CCCC2,5,-8%,14%,6%,?,-6%
Nc1ncnc2c1C1(CCCCC1)Cc1ccccc1-2,-3,16µM*,1%,2%,-20%,0%
Cc1ccc(-n2cccc2)cc1C,-3,.,.,.,.,.
CCOc1cccc(-c2cc(=O)[nH][nH]2)c1,0,14µM*,6%,0%,25%,5%
Cc1ccc(-c2cn3ccc(C)cc3n2)cc1,-18,0%,.,.,-2%,2%
CCc1ccc2c(CN3CCN(S(=O)(=O)c4ccccc4F)CC3)cc(=O)oc2c1,2,.,-2%,.,-9%,6%
CCc1ccc(C(=O)C(C)n2cnc3c2c(=O)n(C)c(=O)n3C)cc1 (stereo not given),7,.,.,.,.,.
CSc1nc2ccccc2c(=O)n1C1CCCCC1,1,.,-4%,?,-24%,6%
Cn1cc(C(C(=O)O)N2CCC(Cc3ccccc3)CC2)c2cc(C(=O)O)ccc21 (stereo not given),-4,.,.,.,.,.
Cc1ccc(NC(=O)Cn2c(=O)n(Cc3nc(-c4ccccc4)no3)c(=O)c3cc4c(cc32)OCO4)cc1F,-2,5%,.,.,3%,-5%
COCC(C)NC(=O)c1ccccc1OC(C)=O (stereo not given),-6,25µM*,2%,-5%,-18%,16%
COc1cc(C2c3c(-c4ccccc4O)n[nH]c3C(=O)N2Cc2ccncc2)ccc1O (stereo not given),8,1%,.,.,7%,15%
N#Cc1cn(C2CC2)c(=O)n(Cc2coc(-c3ccccc3)n2)c1=O,0,.,.,.,.,.
O=C(Cc1ccccc1)Nc1nnc(-c2ccncc2)s1,-7,.,.,.,.,.
OC(CN1CCOCC1)c1ccccc1 (stereo not given),.,1%,.,.,.,.
O=c1[nH]cnc2sc(-c3ccccc3)cc12,-6,32µM*,3%,13%,-1%,10%
Cc1cccn2c(=O)c3cc(C(=O)NCCN4CCOCC4)c(=N)n(CCc4ccccc4)c3nc12,-1,3.2µM*,333%,1%,12%,-3%
Cc1cccc(NC(=O)CSCC(=O)Nc2ccc(N3CCOCC3)cc2N2CCOCC2)c1,11,-1%,0%,.,0%,2%
O=C1CCCN1CCCNc1ncnc2c1[nH]c1ccc(Cl)cc12,-12,25µM*,-2%,3%,?,11%
CCOC(=O)CN1C(=O)C2Cc3ccccc3CN2C1=S (stereo not given),-31*,2%,-5%,9%,3%,?
SMILES,LDHA block,ClpP mod,S-ASM inh,Mito fusion yeast,RGS4 inh,mIDH1 inhibitor
COCc1ccccc1C(=O)NCC(O)c1ccccc1C(F)(F)F (stereo not given),10,.,.,.,.,.
O=C(/C=C/c1cccs1)c1ccc(O)cc1,3,.,.,.,.,.
COCc1cc(C)nc(NCCO)c1C#N,-9,32µM*,1%,-1%,24%,-5%
O=C(COC(=O)c1ccccc1C(=O)c1ccccc1)Nc1ccc(SC(F)F)cc1,-8,-3%,-7%,16µM*,4%,1%
CSc1[nH]c(=O)c(C(=O)O)cc1C#N,10,40µM*,6%,-3%,12%,-1%
Cc1ccn(C(=O)c2cc3c(C)nn(-c4ccccc4)c3s2)n1,-5,3.5µM*,38%,2%,16%,0%
COc1ccc(OC)c(/C=C/C(=O)N(C)CC(=O)Nc2ccc(C)cc2)c1,0,28µM*,.,1%,15%,-3%
Cc1cc(C)cc(C(=O)NC(C)C2CCCO2)c1 (stereo not given),1,.,.,.,.,.
CSc1nn(Cc2cccc(F)c2)c(N(C(C)=O)C(C)=O)c1S(=O)(=O)c1ccccc1,-32*,0%,.,.,-2%,0%
Nc1c(C(=O)Nc2ccccc2)sc2nc(-c3ccco3)ccc12,-13,16µM*,68%,2%,?,12%
Cn1c(C(=O)NCCNC(=O)C2CCCCC2)cc2ccccc21,-10,.,.,.,.,.
Cc1ccc(-c2cc(-c3ccccc3)nc(Cl)n2)cc1,-6,28µM*,-8%,-4%,-2%,-1%
COc1ccc(C)cc1B(O)O,1,.,.,.,.,.
COc1cc(=O)n(-c2ccc(F)cc2)nc1C(=O)Nc1ccc(Br)cc1C,7,.,.,.,.,.
CC1(C)OC(c2ccccc2)=C/C(=C/C=C(C#N)C#N)O1,12,.,.,.,.,.
CCCC(=O)Nc1ccccc1OCc1cc(=O)n2cc(C)ccc2n1,-5,28µM*,.,.,45%,13%
CCCCn1c(=O)[nH]c(=O)c2c1nc(CSc1nnnn1C1CCCC1)n2C,12,.,.,.,.,.
COc1ccc(-c2cc(C(F)(F)F)n3nc(C(=O)NCc4ccco4)cc3n2)cc1,0,16µM*,452%,1%,-3%,1%
CC(C)(C)c1nn2cnnc2n(/N=C/c2ccccc2)c1=O,-3,-1%,1%,-3%,-21%,-2%
COc1ccccc1C1(CC(=O)O)CCOC(C(C)C)C1 (stereo not given),-4,-5%,-1%,-1%,39%,6%
COCCNc1nc(-c2ccc(N3CCCC3=O)cc2)cs1,-7,.,.,.,.,.
Cc1ccc(C(=O)Nc2ccc(S(=O)(=O)O)c3cc(S(=O)(=O)O)cc(S(=O)(=O)O)c23)cc1NC(=O)c1cccc(NC(=O)Nc2cccc(C(=O)Nc3cc(C(=O)Nc4ccc(S(=O)(=O)O)c5cc(S(=O)(=O)O)cc(S(=O)(=O)O)c45)ccc3C)c2)c1,-94*,-3%,.,16µM*,?,.

# Screening results as filed in PubChem.
